Bioassay records as filed in PubChem BioAssay.
Most compounds without a hit are left out; they make up all but 3.7% or so of the library.
A549 viability – Nrf2 qHTS screen for inhibitors: counterscreen for cytotoxicity; 0.16% of 390,000 active; Potency, µM (series often up to 46 µM), for inactives: top-dose activity change, negative = cytotoxicity, most hits filed as inhibitors; A549 ARE-Fluc cells, CellTiter-Fluor viability, 18-24 h; also: potency is read from the fitted curve at half-maximal effect; % is scaled to controls: 0 for no effect and ±100 for the full control effect
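A549 ARE-Fluc cells in 5% FBS OPTI-MEM, 5000 cells/well, rested 2 h then exposed to compounds in concentration-response for 18-24 h at 37 °C. Viability by CellTiter-Fluor fluorescence (Ex 405/Em 525) after 30 min; luciferase luminescence (BugLite, 15 min, RT) read afterwards.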
Nrf2 ARE act – qHTS of Nrf2 Activators; AREc32 ARE-luciferase reporter (MCF7-derived line), luminescence, 24 h; Potency, µM (titrated, usually from 46.1 µM), inactives show top-dose activation, hits mostly activators; 0.31% of 410,000 active; also: potency is read from the fitted curve at half-maximal effect; % of control where 0% means no effect; nearly all actives have a fitted effect of over 65% in size
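For detection, Steady-Glo was added and plates sat 30 min at RT; before that, AREc32_Fluc cells grown overnight in OPTI-MEM/5% FBS had been treated with 23 nL compound for 24 hr at 37 deg C.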
IL2 activator – qHTS of IL-2 Activators; 0.065% of 360,000 active; activation, % (series mostly up to about 46 µM); IL-2 activation reporter assay, cell-based qHTS; stimulated with anti-CD3/CD4/CD28 beads; in transgenic mouse T cells; in the data active = activation above about 50%; inconclusive = mostly about 30% to 49%; also: 0% is about no effect
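Unstimulated transgenic mouse T cells, 750 per well, received compound and, after 60 minutes, anti-CD3/anti-CD4 bead plus anti-CD28 stimulation. EGFP and DsRed were quantified after 18 hours.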
miR-21 reporter – qHTS Assay for Modulators of miRNAs and/orActivators of miR-21; Potency, µM (series often up to 38.3 µM), for the others: top-dose activity change, positive = activation, actives largely listed as activators; 340,000 tested, under 10 active; HeLa miR-21 FLuc reporter, luciferase, 48 h; AID 2288, 2010;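 also: % of control where 0% means no effect; miR-21 action dims this reporter so a rising signal means less miR-21 action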
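HeLa miR-21-FLuc reporter line, endogenous miR-21; 2000 cells/well in DMEM/10% FBS; compound titration up to ~40uM final, 48 h, 37 degree Celsius; luciferase detection reagent, 15 min lysis, CCD luminescence.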
Nrf2 block – Nrf2 qHTS screen for inhibitors; A549 ARE-Fluc reporter, luciferase luminescence, 18-24 h; Potency, µM (highest dose often 46 µM), for the others: at the top dose activity change, negative = inhibition, most hits filed as inhibitors; 2.1% of 360,000 active; AID 504444, 2011; also: potency is read from the fitted curve at half-maximal effect; % is scaled to controls: 0 for no effect and ±100 for the full control effect; nearly all actives have a fitted effect of over 60% in size
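A549 ARE_Fluc cells, 5000/well, 5% FBS OPTI-MEM; compounds in dose-response, 18-24 h at 37 °C/5% CO2; CellTiter-Fluor viability read (Ex 405/Em 525), then BugLite luciferase luminescence = Nrf2 activity.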
ClpP mod – qHTS Assay for Activators of ClpP; purified B. subtilis ClpP, FRET peptide cleavage, 20 min; Potency, µM (series often up to 57.5 µM), for inactives: top-dose activity change, negative = active; 1.9% of 340,000 active; AID 651965, 2013; active = well fitted falling curve with a large enough effect; inconclusive = small, poorly fitted or top-dose-only effect; inactive = no such curve, though single readings can be large or run the other way; also: potency is read from the fitted curve at half-maximal effect; the source files actives as falling curves though it sought activators and does not explain the sign; nearly all actives have a fitted effect of over 65% in size
Target sequence (P80244 whole entry, looked up): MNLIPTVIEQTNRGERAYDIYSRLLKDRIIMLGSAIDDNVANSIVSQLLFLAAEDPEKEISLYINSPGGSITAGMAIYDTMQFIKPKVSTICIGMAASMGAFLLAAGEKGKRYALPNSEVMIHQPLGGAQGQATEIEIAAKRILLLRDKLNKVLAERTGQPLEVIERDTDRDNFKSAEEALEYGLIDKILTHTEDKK
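FRET quenching reversal measured ClpP activation: 10 microg/mL B. subtilis ClpP at pH 8 with the FRET-FV decapeptide, read at 430 nm after 320 nm excitation. The 20-min minus 0-min signal was scaled between DMSO/no-enzyme wells and ADEP (5.8 microM final).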
* marks the source's active call; other numbers are inactive results; u = inconclusive; x = not tested or not shown; [ ] = another dose, or the depositor's remark. Unless noted, calls follow the shape of the dose curve; as a rule, active = well fitted curve in the direction sought with a large enough effect; inconclusive = small, poorly fitted or top-dose-only effect, or another doubt; inactive = no such curve, though single readings can be large; an effect the other way counts as inactive or inconclusive.

SMILES	A549 viability	Nrf2 ARE act	IL2 activator	miR-21 reporter	Nrf2 block	ClpP mod
C=CCSC1=C(C#N)C(c2ccccc2C)CC(=O)N1 (centres undefined)	-2%	0%	0	-2%	18%	28µM*
Cn1c(=O)n(C)c2cc(NS(=O)(=O)c3ccc(Br)cc3)c(NCc3ccccc3)cc21	3%	25%	x	-29%	-5%	4%
CCCNC(=O)C1CCC(Cn2c(=O)c3sccc3n(CC(=O)N3CCCC(C)C3)c2=O)CC1 (centres undefined)	-19%	2%	x	0%	u	-1%
CCc1ccc(NC(=O)Nc2ccc3c(c2)N(C)C(=O)CS3)cc1	-11%	-2%	-3	27%	16µM*	-1%
COc1ccc(NC(=O)c2ccc(-c3nc(CSc4ccccc4)c(C)o3)cc2)cc1OC	-15%	4%	x	17%	u	-16%
O=C(CN1C(=O)COc2ccc(S(=O)(=O)NC3CCCC3)cc21)NCc1ccccc1Cl	-1%	0%	x	-1%	13%	3%
Cc1ccc(Cc2c(C)nc3nc(SCC(=O)NC4CCC(C)CC4)nn3c2C)cc1 (centres undefined)	3%	0%	x	-6%	x	1%
Cc1c(C(=O)N2CCC(c3nc4ccccc4s3)CC2)oc2ccc(Cl)cc12	1%	2%	x	-5%	-7%	-4%
CCCN(C(=O)c1c(C)oc2ncnc(N3CCOCC3)c12)c1ccc(Cl)c(Cl)c1	-8%	4%	x	6%	7%[9.27 µM]	-2%
COc1ccccc1NC(=O)CSc1nc2n[nH]c(C)c2c(=N)n1-c1ccccc1Cl	-10%	1%	-3	15%	13µM*	-10%
N#Cc1c(N)n(CCOC(=O)c2cccc([N+](=O)[O-])c2)c2nc3ccccc3nc12	12%	0%	3	5%	-23%	26%
CC(C)(C)c1cc(NCCCn2ccnc2)n2ncc(-c3ccccc3)c2n1	-3%	6%	-1	-22%	u	x
CC(C)(C)NC(=O)C12CC3CC(CC(Cl)(C3)C1)C2	-3%	0%	-3	0%	-13%	-2%
Cc1oc(C(=O)O)cc1COc1ccc2c3c(c(=O)oc2c1)CCC3	-1%	3%	1	0%	10%	28µM*
O=C(N1CCc2ccc(S(=O)(=O)N3CCN(S(=O)(=O)c4ccc5c(c4)OCCO5)CC3)cc2C1)C(F)(F)F	-2%	x	x	x	17%	x
CCc1ccccc1NC(=O)Cn1c2ncccc2c(=O)n1-c1ccccc1	-4%	2%	x	-6%	-4%	4%
Cc1cccc(-c2n[nH]c(=S)n2/N=C/C=C/c2ccco2)c1	-3%	2.5µM*	0	-9%	-6%	4%
O=C(COC(=O)CCCN1C(=O)c2cccc3cccc(c23)C1=O)Nc1cccc(Br)c1	-5%	4%	1	-7%	1%	u
O=C(/C=C\Nc1ccccc1Br)c1ccc2c(c1)OCO2	-5%	0%	-1	21%	2.1µM*	x
COc1cc2c(cc1OC)C(COc1ccccc1OC)N(C(=O)c1ccccc1OC)CC2 (centres undefined)	0%	0%	x	-4%	x	0%
O=C(Nc1ccccc1)c1cccc(S(=O)(=O)NCc2ccco2)c1	u	15%	-2	15%	16µM*	-3%
COC(=O)C1=CN(C)C=C(C(=O)OC)C1c1ccccc1Cl	u	-1%	-3	-5%	-11%	78%
Cc1ccccc1Cn1ccc(NC(=O)CCSc2nc(-c3ccco3)cc(C(F)(F)F)n2)n1	-6%	1%	-3	-2%	x	28µM*
CC(Sc1nc(-c2ccccc2)c(-c2ccccc2)[nH]1)C(=O)NCC1CCCO1 (centres undefined)	x	0%	-3	x	x	28µM*
COc1ccccc1Cn1c(CNS(=O)(=O)c2cccc([N+](=O)[O-])c2)nc2cccnc21	-1%	6%	x	1%	x	-15%
SMILES	A549 viability	Nrf2 ARE act	IL2 activator	miR-21 reporter	Nrf2 block	ClpP mod
CCCCCn1c(CN(C)Cc2ccccc2)nc2c1c(=O)n(C)c(=O)n2C	-20%	0%	-4	24%	18µM*	-1%
Cc1c(NS(=O)(=O)c2cccs2)cccc1-c1nc2cccnc2s1	-3%	3%	1	-13%	4%	5%
CCN(CC)S(=O)(=O)c1nnc(NC(=O)c2ccc(Br)cc2)s1	5%	0%	x	-17%	u	-8%
N#Cc1c(N)nc(SCC(=O)NC2CCCCC2)c(C#N)c1-c1ccc(Cl)cc1	-8%	-1%	0	-3%	-19%	28µM*
Cc1ccc(-c2cc(C(=O)NNC(=O)c3csc(N4CCOCC4)n3)c3ccccc3n2)cc1	-19%	13%	0	x	21µM*	-19%
C(=C\c1nnc(-c2cccs2)o1)/c1ccccc1	-2%	6%	1	-56%	u	14µM*
CCN(CC)C(=O)[C@H]1C[C@H](CC(=O)NCc2ccco2)C(=O)N2CCc3c([nH]c4cc(-c5ccco5)ccc34)[C@]12C	-8%	25%	1	x	u	4%
Cc1cc2oc3c(c(=O)c2cc1C)C(c1cccc(Br)c1)N(Cc1ccco1)C3=O (centres undefined)	-18%	0%	-1	-2%	8.2µM*	1%
Cc1cccc(NCC(=O)N/N=C\c2ccc[nH]2)c1	-9%	0%	0	0%	-11%	x
CCOc1ccccc1CNc1ccc2cc(S(=O)(=O)N3CCC(C)CC3)ccc2n1	-13%	1%	x	5%	u	4%
CS(=O)(=O)c1ccc(NC(=O)c2cccc(S(=O)(=O)N3CCN(Cc4ccccc4)CC3)c2)cc1	-17%	0%	-4	12%	13µM*	-2%
Cc1cc(NCCCN2CCOCC2)n2ncc(-c3ccc(Cl)cc3)c2n1	x	6%	-3	-29%	-9%	25µM*
Cc1nc(-n2nc(C)c(Cc3ccc(Cl)cc3)c2C)sc1C(=O)N1CCC(C)CC1	5%	0%	x	-2%	1%	-2%
CC(=O)c1c(C)[nH]c(C(=O)OCC(=O)Nc2cc(S(=O)(=O)N3CCCC3)ccc2Cl)c1C	-12%	4%	-1	14%	21µM*	2%
O=C(NC(=S)Nc1nc2c(s1)CCCC2)c1ccccc1	-12%	2.5µM*	1	-53%	u	-1%
Cc1cccc(NC(=O)CN2CCc3cc4c(cc3C2C)OCCCO4)c1 (centres undefined)	-17%	0%	-4	13%	23µM*	-1%
COc1ccc(CNC(=O)c2cc3cccc4c3n2CC(C)S4)cc1 (centres undefined)	3%	2%	x	0%	-10%	32µM*
Cc1sc(NC(=O)c2cccs2)c(C(N)=O)c1C	3%	10µM*	1	-33%	u	1%
C(=N\c1ncnc2sccc12)/NOCc1ccccc1	1%	0%	0	14%	x	-1%
